# According to the supplement of paper PMC12282887:
# ± gives the standard deviation of the averaged measurements.
# Assays:
# Assay in all cases: promoter activity interaction Z-score (Lux/OD deviation from empty-vector control); higher = stronger promoter induction by the compound
# [1] = test system: E. coli BW25113 acrABp lux reporter
# How it was run: (§1)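 Reporter strains of E. coli BW25113 grew at 37°C in 40 µl LB Lennox in 384-well plates. Readings of OD600 and luminescence were taken every 30 min over 12 h, integrated over 0–8 h (wild type) or 1–9 h (deletion strains), and wells below 10% of the median growth value were excluded. Scores are Z-transformed residuals of growth-normalised luminescence from a fit against a control.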
# [2] = test system: E. coli BW25113 micFp lux reporter
# How it was run: as §1
# [3] = test system: E. coli BW25113 ompFp lux reporter
# How it was run: as §1
# [4] = test system: E. coli BW25113 robp lux reporter
# How it was run: as §1
# [5] = test system: E. coli BW25113 soxSp lux reporter
# How it was run: as §1
# [6] = test system: E. coli BW25113 tolCp lux reporter
# How it was run: as §1
# [7] = 8.6 µg/ml, genetic background: wild type
# [8] = 8.6 µg/ml, genetic background: ΔmarA
# [9] = 8.6 µg/ml, genetic background: Δrob
# [10] = 8.6 µg/ml, genetic background: ΔsoxS
# [11] = 17.1 µg/ml, genetic background: wild type
# [12] = 17.1 µg/ml, genetic background: ΔmarA
# [13] = 17.1 µg/ml, genetic background: Δrob
# [14] = 17.1 µg/ml, genetic background: ΔsoxS
# [15] = 34.3 µg/ml, genetic background: wild type
# [16] = 34.3 µg/ml, genetic background: ΔmarA
# [17] = 34.3 µg/ml, genetic background: Δrob
# [18] = 34.3 µg/ml, genetic background: ΔsoxS
# [19] = 68.6 µg/ml, genetic background: wild type
# [20] = 68.6 µg/ml, genetic background: ΔmarA
# [21] = 68.6 µg/ml, genetic background: Δrob
# [22] = 68.6 µg/ml, genetic background: ΔsoxS
compound,measurement,setting,value
Nc1ccc(C(=O)O)cc1 [4-Aminobenzoic acid],promoter activity interaction Z-score,[1]; [7],-0.327 ± 0.11
same,promoter activity interaction Z-score,[1]; [8],-0.528 ± 0.3
same,promoter activity interaction Z-score,[1]; [9],0.0646 ± 0.18
same,promoter activity interaction Z-score,[1]; [10],0.357 ± 0.28
same,promoter activity interaction Z-score,[1]; [11],0.051 ± 0.24
same,promoter activity interaction Z-score,[1]; [12],-0.48 ± 0.058
same,promoter activity interaction Z-score,[1]; [13],0.185 ± 0.16
same,promoter activity interaction Z-score,[1]; [14],0.299 ± 0.26
same,promoter activity interaction Z-score,[1]; [15],-0.112 ± 0.046
same,promoter activity interaction Z-score,[1]; [16],-0.447 ± 1.1
same,promoter activity interaction Z-score,[1]; [17],-0.379 ± 0.054
same,promoter activity interaction Z-score,[1]; [18],0.511 ± 1.2
same,promoter activity interaction Z-score,[1]; [19],0.119 ± 0.39
same,promoter activity interaction Z-score,[1]; [20],1.54 ± 0.67
same,promoter activity interaction Z-score,[1]; [21],1.31 ± 0.45
same,promoter activity interaction Z-score,[1]; [22],1.66 ± 1.3
same,promoter activity interaction Z-score,[2]; [7],0.00335 ± 0.11
same,promoter activity interaction Z-score,[2]; [8],0.0686 ± 0.11
same,promoter activity interaction Z-score,[2]; [9],0.0394 ± 0.14
same,promoter activity interaction Z-score,[2]; [10],0.675 ± 0.52
same,promoter activity interaction Z-score,[2]; [11],0.408 ± 0.1
same,promoter activity interaction Z-score,[2]; [12],0.209 ± 0.16
same,promoter activity interaction Z-score,[2]; [13],0.289 ± 0.15
same,promoter activity interaction Z-score,[2]; [14],0.578 ± 0.075
same,promoter activity interaction Z-score,[2]; [15],0.901 ± 0.57
same,promoter activity interaction Z-score,[2]; [16],0.213 ± 0.23
same,promoter activity interaction Z-score,[2]; [17],0.391 ± 0.17
same,promoter activity interaction Z-score,[2]; [18],1.38 ± 0.55
same,promoter activity interaction Z-score,[2]; [19],1.16 ± 0.52
same,promoter activity interaction Z-score,[2]; [20],0.44 ± 0.26
same,promoter activity interaction Z-score,[2]; [21],1.42 ± 0.091
same,promoter activity interaction Z-score,[2]; [22],1.7 ± 0.14
same,promoter activity interaction Z-score,[3]; [7],-0.317 ± 0.4
same,promoter activity interaction Z-score,[3]; [8],0.283 ± 0.085
same,promoter activity interaction Z-score,[3]; [9],0.0614 ± 0.37
same,promoter activity interaction Z-score,[3]; [10],0.333 ± 0.36
same,promoter activity interaction Z-score,[3]; [11],0.0303 ± 0.3
same,promoter activity interaction Z-score,[3]; [12],0.284 ± 0.18
same,promoter activity interaction Z-score,[3]; [13],0.709 ± 0.41
same,promoter activity interaction Z-score,[3]; [14],0.198 ± 0.39
same,promoter activity interaction Z-score,[3]; [15],-0.722 ± 0.31
same,promoter activity interaction Z-score,[3]; [16],-0.0385 ± 0.32
same,promoter activity interaction Z-score,[3]; [17],-1.06 ± 0.97
same,promoter activity interaction Z-score,[3]; [18],0.199 ± 1.1
same,promoter activity interaction Z-score,[3]; [19],-0.481 ± 0.17
same,promoter activity interaction Z-score,[3]; [20],1.24 ± 0.08
same,promoter activity interaction Z-score,[3]; [21],1.09 ± 0.2
same,promoter activity interaction Z-score,[3]; [22],0.488 ± 0.83
same,promoter activity interaction Z-score,[4]; [7],0.134 ± 0.3
same,promoter activity interaction Z-score,[4]; [8],0.171 ± 0.2
same,promoter activity interaction Z-score,[4]; [9],0.341 ± 0.11
same,promoter activity interaction Z-score,[4]; [10],0.571 ± 0.73
same,promoter activity interaction Z-score,[4]; [11],0.745 ± 0.54
same,promoter activity interaction Z-score,[4]; [12],1.04 ± 0.39
same,promoter activity interaction Z-score,[4]; [13],0.56 ± 0.27
same,promoter activity interaction Z-score,[4]; [14],0.303 ± 0.42
same,promoter activity interaction Z-score,[4]; [15],0.118 ± 0.27
same,promoter activity interaction Z-score,[4]; [16],0.355 ± 0.34
same,promoter activity interaction Z-score,[4]; [17],-0.251 ± 0.88
same,promoter activity interaction Z-score,[4]; [18],-0.337 ± 0.84
same,promoter activity interaction Z-score,[4]; [19],0.598 ± 0.44
same,promoter activity interaction Z-score,[4]; [20],1.92 ± 1.2
same,promoter activity interaction Z-score,[4]; [21],2.53 ± 2.5
same,promoter activity interaction Z-score,[4]; [22],2.68 ± 1.7
same,promoter activity interaction Z-score,[5]; [7],0.154 ± 0.019
same,promoter activity interaction Z-score,[5]; [8],0.4615 ± 0.00081
same,promoter activity interaction Z-score,[5]; [9],0.443 ± 0.19
same,promoter activity interaction Z-score,[5]; [10],0.4 ± 0.53
same,promoter activity interaction Z-score,[5]; [11],0.18 ± 0.23
same,promoter activity interaction Z-score,[5]; [12],0.618 ± 0.11
same,promoter activity interaction Z-score,[5]; [13],0.555 ± 0.098
same,promoter activity interaction Z-score,[5]; [14],0.287 ± 0.083
same,promoter activity interaction Z-score,[5]; [15],0.259 ± 0.017
same,promoter activity interaction Z-score,[5]; [16],0.436 ± 0.14
same,promoter activity interaction Z-score,[5]; [17],0.48 ± 0.11
same,promoter activity interaction Z-score,[5]; [18],0.363 ± 0.93
same,promoter activity interaction Z-score,[5]; [19],-0.597 ± 0.028
same,promoter activity interaction Z-score,[5]; [20],0.693 ± 0.26
same,promoter activity interaction Z-score,[5]; [21],0.532 ± 0.4
same,promoter activity interaction Z-score,[5]; [22],-0.372 ± 0.24
same,promoter activity interaction Z-score,[6]; [7],-0.592 ± 1.1
same,promoter activity interaction Z-score,[6]; [8],0.924 ± 0.68
same,promoter activity interaction Z-score,[6]; [9],-0.26 ± 0.81
same,promoter activity interaction Z-score,[6]; [10],0.91 ± 0.25
same,promoter activity interaction Z-score,[6]; [11],-0.356 ± 1
same,promoter activity interaction Z-score,[6]; [12],0.371 ± 2.1
same,promoter activity interaction Z-score,[6]; [13],0.781 ± 1.4
same,promoter activity interaction Z-score,[6]; [14],-0.463 ± 0.096
same,promoter activity interaction Z-score,[6]; [15],0.348 ± 0.41
same,promoter activity interaction Z-score,[6]; [16],0.458 ± 1.9
same,promoter activity interaction Z-score,[6]; [17],0.119 ± 0.56
same,promoter activity interaction Z-score,[6]; [18],1.86 ± 0.96
same,promoter activity interaction Z-score,[6]; [19],0.28 ± 0.49
same,promoter activity interaction Z-score,[6]; [20],2.27 ± 0.56
same,promoter activity interaction Z-score,[6]; [21],0.498 ± 0.67
same,promoter activity interaction Z-score,[6]; [22],1.22 ± 0.073
